Source: PubChem BioAssay (NCI)
About 83,000 compounds went through this panel and 20% of them were active in at least one assay; those are over-represented in the sample as a whole.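 Step 1: grow cells in 96-well plates. Step 2: add test compound at a single concentration. Step 3: incubate 48 h. Step 4: record percent growth.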 Active and inactive are the calls of the source. How the source made its calls: active means growth percent below 10; inactive means the rest.

These molecules were tested on UO-31 renal (assay: NCI-60 one-dose screen, 48 h (100 = growth as untreated, 0 = no growth, -100 = all killed)). Conditions: 10 µM unless noted.

Row | Compound | growth
1 | COc1ccc(C2SCC(=O)N2NC(=O)c2ccc(NC(=O)c3ccccn3)cc2)cc1OC (centres undefined) | 89.7% (inactive)
2 | O=C(O)c1cn(C2CC2)c2cc(N3CCN(S(=O)(=O)c4ccc(Cl)c(Cl)c4)CC3)c(F)cc2c1=O | 10% (inactive)
3 | COc1ccc(/C=C/C(=O)c2ccc(B(O)O)cc2)cc1O | 60.8% (inactive)
4 | O=C(Nc1ccc(OCc2nnc(-c3ccc(Cl)cc3)o2)c(F)c1)Nc1ccc(Cl)c(Cl)c1 | 56.3% (inactive)
5 | COc1cc(/C=C2\C=C(c3ccc(F)cc3)N(Cc3ccccc3)C2=O)cc(OC)c1OC | 45.9% (inactive)
6 | Cc1cc(C)c(NC(=O)c2sc3nc4c(cc3c2N)CN(Cc2ccccc2)CC4)c(C)c1 | 26.5% (inactive)
7 | COc1cccc(-c2nc3sccn3c2-c2ccnc(NCCCNS(=O)(=O)c3ccccc3)n2)c1 | 29.5% (inactive)
8 | COc1cc(NCCN=C(N)NC(N)=NC(C)C)c2ncccc2c1 | 81.7% (inactive)
9 | Cc1ccc(Nc2ncnc3c2sc2ncccc23)cc1 | 90.9% (inactive)
10 | COc1cccc(/C=C2\SC(N3CCN(c4ccccn4)CC3)=NC2=O)c1 | 84.5% (inactive)
11 | CCOC(=O)C1=C(CSC(=S)N(C2CCCCC2)C2CCCCC2)N(C)C(=O)NC1c1ccccc1 (centres undefined) | 44.5% (inactive)
12 | CC(C)C[C@H](NC(=O)[C@@H](Cc1ccccc1)n1ccc(Nc2ccccc2)cc1=O)B(O)O | -44% (active)
13 | COc1cccc(-c2nc3sccn3c2-c2ccnc(NCCCNS(=O)(=O)c3ccc(F)cc3)n2)c1 | 12.5% (inactive)
14 | O=S(=O)(NCCCNc1nccc(-c2c(-c3ccccc3)nc3sccn23)n1)c1ccc(F)cc1 | 24.9% (inactive)
15 | Nc1c(C(=O)Nc2ccccc2)sc2nc3c(cc12)CCCCC3 | 21.5% (inactive)
16 | CCNC(=O)CCCCC(=O)c1c(C)[nH]c(/C=C2\N=C(c3ccc[nH]3)C=C2OC)c1C | -100% (active)
17 | Cc1cc(Nc2nc(C(=O)Nc3ccccc3)nc3ccccc23)n[nH]1 | 37.3% (inactive)
18 | CCCCCCCCCCCCCCCCC(Br)C(=O)O (centres undefined) | 87.9% (inactive)
19 | COc1ccc(/C=C2\C(=O)N(C(=O)c3csc(NC(C)=O)n3)N=C2C)cc1 | 81.9% (inactive)
20 | COc1ccc(-c2nc3sccn3c2-c2ccnc(NCCCNS(=O)(=O)c3ccc4ccccc4c3)n2)cc1 | 60.7% (inactive)

Row | Compound | growth
21 | CC[C@]1(O)C[C@@H]2CN(Cc3c([nH]c4ccccc34)[C@@](C(=O)OC)(c3cc4c(cc3OC)N(C)[C@H]3[C@@](O)(C(=O)OC)[C@H](OC(C)=O)[C@]5(CC)[C@@H]6C[C@@H]6CN6CC[C@]43[C@@H]65)C2)C1 | 68.5% (inactive)
22 | CN=S(=O)(NC(=O)c1ccc(Cl)cc1Cl)c1ccc(Br)s1 (centres undefined) | 89.4% (inactive)
23 | Cc1ccc(S(=O)(=O)NCCCNc2nccc(-c3c(-c4ccccc4)nc4sccn34)n2)cc1 | 33.9% (inactive)
24 | COc1cc(OC)c(C(=O)/C=C/c2cccc(C#N)c2)c(OC)c1 | 12.4% (inactive)
25 | COc1ccc(C2CC(c3cccs3)=NN2c2ccc(S(=O)(=O)NC(=O)Nc3ccc(C)cc3)cc2)cc1 (centres undefined) | 85.7% (inactive)
26 | O=S(=O)(NCCNc1nccc(-c2c(-c3ccccc3)nc3sccn23)n1)c1ccc(O)cc1 | 31.4% (inactive)
27 | CNC(=O)Cc1nc(-c2cccc(NS(=O)(=O)c3c(F)cccc3F)c2F)c(-c2ccnc(Nc3ccccc3)n2)s1 | 27.3% (inactive)
28 | O=c1[nH]c2ccccc2cc1-c1nnc(Cc2ccccc2)o1 | 40% (inactive)
29 | CCCCCCC[C@@H](O)CC(=O)N[C@H](CCCCN)C(=O)N[C@H](Cc1c[nH]c2ccccc12)C(=O)NC(CCCCN)C(=O)N[C@H](CC(C)C)C(=O)N[C@H](Cc1ccccc1)C(=O)N[C@H](CCCCN)C(=O)N[C@H](CCCCN)C(=O)N[C@H](CC(C)C)C(=O)N1CCCC1C(=O)N[C@H](CCCCN)C(=O)N[C@H](Cc1ccccc1)C(=O)N[C@H](CC(C)C)C(=O)N[C@H](Cc1c[nH]cn1)C(=O)N[C@H](CC(C)C)C(=O)N[C@H](C)C(=O)N[C@H](CCCCN)C(=O)N[C@H](CCCCN)C(=O)N[C@H](Cc1ccccc1)C(=O)O (some centres undefined) | -54.5% (active)
30 | Oc1ccc(Cl)cc1-c1cc(-c2ccc(Cl)cc2)n[nH]1 | 29% (inactive)
31 | CN1C(=O)[C@H]2c3c1cccc3[C@@]13NC(=O)O[C@H]1[C@H](CCC3(C)C)C2(C)C | 84.6% (inactive)
32 | Cc1cccc(-n2c(C)nc3ccc(NC(=O)NCCCl)cc3c2=O)c1 | 94.2% (inactive)
33 | COc1c(NC[C@H]2OC(O)[C@H](O)[C@@H](O)[C@@H]2O)c(=O)c1=O (some centres undefined) | 86.7% (inactive)
34 | COc1ccc(-c2nnc(COc3ccc(NS(=O)(=O)c4ccc(OC)cc4)cc3F)o2)cc1 | 51.1% (inactive)
35 | CCCOC(=O)C1(O)CCCC1 | 90.6% (inactive)
36 | Nc1c(C(=O)Nc2ccccc2)sc2nc3c(cc12)CN(Cc1ccccc1)CC3 | 49.8% (inactive)
37 | COc1cc(OC)cc(-c2n[nH]nc2-c2ccc3c(c2)OCO3)c1 | 44.9% (inactive)
38 | Cc1ccc(Oc2nc3ccccc3cc2-c2nnc(Cn3c(COc4ccccc4)nc4ccccc43)o2)cc1 | 8.45% (active)
39 | COc1cc(C(=O)/C=C/c2cc(C(=O)c3cc(OC)c(OC)c(OC)c3)ccc2OC)ccc1N | -86.7% (active)
